Mtb UGM inh – Mtb UDP-galactopyranose mutase inhibition. purified UGM, fluorescence polarization probe displacement. inhibition, % at 10 µM. hit rate 0.06% among 320,000. AID 504406; in the data active = inhibition above about 10%, passing the limit was not always enough
Target sequence (P9WIQ1 whole entry, looked up): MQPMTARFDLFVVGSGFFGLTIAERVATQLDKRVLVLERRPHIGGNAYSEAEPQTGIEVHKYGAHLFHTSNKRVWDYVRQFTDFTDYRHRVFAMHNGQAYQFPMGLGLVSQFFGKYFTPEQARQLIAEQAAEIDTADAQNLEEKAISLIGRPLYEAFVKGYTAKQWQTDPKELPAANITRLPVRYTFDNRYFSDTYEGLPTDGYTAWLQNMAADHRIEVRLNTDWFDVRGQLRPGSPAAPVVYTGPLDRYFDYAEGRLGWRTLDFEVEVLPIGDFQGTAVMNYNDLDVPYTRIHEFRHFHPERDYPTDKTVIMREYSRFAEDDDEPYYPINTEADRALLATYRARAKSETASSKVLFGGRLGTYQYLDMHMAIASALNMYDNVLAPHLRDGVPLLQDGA
Mtb bLac sens – beta-lactam sensitization of Mtb H37Rv; M. tuberculosis H37Rv growth with meropenem, percent inhibition; inhibition, % at 25 µM; hit rate 0.27% among 330,000; call rule not given here;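 note: growth measured after seven days incubation then overnight dye step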
FBA Mtb inh – inhibitors of M. tuberculosis fructose-bisphosphate aldolase; purified M. tuberculosis FBA, fluorescence read-out; inhibition, % at 1 µM; hit rate 2.3% among 360,000; AID 588726; in the data active = inhibition above about 27%
GDH-TPI counter – inhibits GDH-TPI coupling enzymes, artifact for Mtb FBA screen. inhibition, % at 4.8 µM. GDH-TPI coupled enzyme counterscreen, NADH absorbance. hit rate 1.2% among 360,000; in the data active = inhibition above about 30%
SSB-PriA inh – blocks PriA binding to SSB C-terminal tail. AlphaScreen SSBct-PriA binding, biotinylated peptide. inhibition, % at 33 µM. hit rate 0.6% among 430,000. AID 1272365; in the data active = inhibition mostly above about 37%, no sharp cut-off; inactive = mostly below about 20%
Rv3671c inh – Rv3671c (M. tuberculosis) protease inhibition | hit rate 0.048% among 320,000 | inhibition, % at 5.96 µM; in the data active = inhibition above about 38%;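 note: extracellular domain of Rv3671c used as enzyme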
Hits are given with their value; - = inactive; . = not tested or not shown; + = active, no number. In the library only some 3.2% were active in any assay of this set; here they are far more common.

SMILES | Mtb UGM inh | Mtb bLac sens | FBA Mtb inh | GDH-TPI counter | SSB-PriA inh | Rv3671c inh
CCOc1ccc(C(=O)Nc2sc(-c3ccccc3)cc2C(N)=O)cc1 | . | . | . | . | - | .
Cn1c(CNc2ncc3c(=O)n(-c4ccccc4)c(=O)[nH]c3n2)nc2ccccc21 | . | . | . | . | - | .
CC(=O)Nc1cc(-c2cccc(NS(C)(=O)=O)c2)cn2c(-c3ccccc3)cnc12 | . | . | - | - | . | .
CC(C)N1CCC(=NNC(=O)c2ccccc2[N+](=O)[O-])CC1 | - | - | + | - | - | -
Cc1c(Cl)cccc1NC(=O)CC1NCCNC1=O (centres undefined) | - | - | + | - | - | -
C=CCOc1ccc(C=NNC(=O)CC(=O)NC2CCCCC2)cc1 | . | . | . | . | - | .
COC(=O)c1ccc(S(=O)(=O)N2CCCSC[C@@H]2CN2CCCC2)cc1 | . | . | . | . | - | .
CC(C)CS(=O)(=O)C1CN(C(=O)NCc2ccc(Cl)cc2)C1 | . | . | . | . | - | .
Cc1cccc(Oc2coc3cc(OC(=O)c4cncc(Br)c4)ccc3c2=O)c1 | - | - | - | - | - | -
Cc1ccc(NC(=O)C2CC(=O)N/C(=N/N=C/c3ccco3)S2)cc1C (centres undefined) | - | - | - | 52 | . | -
CN(C)c1ccc(C(=O)c2ccccc2C(=O)O)c(O)c1 | - | - | - | 41 | - | -
CC(=CC(=O)C(F)(F)F)Nc1cc(C)cc(C)c1 | . | . | . | . | - | .
O=C(O)c1cc(N2CCCC2)ccn1 | . | . | - | - | - | .
Cc1ccc(C(=O)N/N=C\c2ccc[nH]2)cc1[N+](=O)[O-] | - | - | - | 48 | . | -
Cc1ccc(N=C2CC(=O)N(c3ccccc3)C2)c(C)c1 | . | . | . | . | - | .
COc1ccc(C2=Nn3c(nnc3-c3ccccn3)SC2)cc1OC | - | - | - | 35 | 83 | -
O=C(c1csc2nc(-c3ccc(F)cc3)cn12)N1CCN(C(c2ccccc2)c2ccccc2)CC1 | . | . | . | . | - | .
CCOCCCNC(=O)C(NC(=O)c1ccccc1O)c1ccc(Cl)cc1 (centres undefined) | - | - | 52 | - | - | -
COC1C(OC(=O)/C=C/C=C/C=C/C=C/C(=O)O)CCC2(CO2)C1C1(C)OC1CC=C(C)C (centres undefined) (tested in a mixture with another compound) | . | . | - | 64 | . | .
O=C1CS/C(=N\N=C2\NC(=O)C(CC(=O)c3ccc(F)cc3)S2)N1 (centres undefined) | . | . | . | . | 46 | .
O=C(NCC(Cc1cccc(F)c1)n1cccc1)c1cnccn1 (centres undefined) | . | . | . | . | - | .
CCc1cc(C(=O)Cc2ccc(F)cc2)c(O)cc1O | - | - | - | - | - | -
CC(/C=C/c1ccccc1)=N\Nc1nc(-c2ccccc2)cs1 | - | - | - | 32 | . | -
CCOC(=O)Nc1ccc2c(COC(=O)CNS(=O)(=O)c3ccc(NC(C)=O)cc3)cc(=O)oc2c1 | - | - | 160 | - | - | -
Nc1ccccc1Nc1cccc(C(F)(F)F)c1 | - | - | - | - | 43 | -
SMILES | Mtb UGM inh | Mtb bLac sens | FBA Mtb inh | GDH-TPI counter | SSB-PriA inh | Rv3671c inh
CC(C)NC(=O)CC(=O)NN=Cc1ccc(F)cc1 | . | . | . | . | - | .
COC1=C(Br)C(=O)c2ncccc2C1=O | . | . | - | - | 41 | .
COc1c2ccoc2nc2c(OC)c(OC[C@@H](O)C(C)(C)O)ccc12 | - | - | 146 | - | - | -
Cc1ccnc(Nc2nc3ccccc3o2)n1 | - | - | - | - | - | -
Cn1c(=O)c2cc(NC(=S)NC3CCCCC3)ccc2n1Cc1cccc(C(F)(F)F)c1 | . | . | - | - | . | .
O=C(N/N=C/c1ccc(Cl)s1)c1ccccc1[N+](=O)[O-] | - | - | - | 31 | - | -
COc1ccc(-c2ccc(C#N)c(OC)n2)cc1 | - | - | + | - | - | -
C=CCOC(=O)C1=C(C)NC(=O)NC1c1ccc(Cl)cc1 (centres undefined) | - | - | - | - | 102 | -
COc1cccc(NC(=O)c2oc3ccccc3c2NC(=O)/C=C\c2cc(OC)c(OC)c(OC)c2)c1 | . | . | . | . | - | .
CCCc1cc(=O)oc2cc(OCC(=O)N3CCC(C(N)=O)CC3)ccc12 | - | - | - | - | - | -
O=C(NCCn1ncccc1=O)c1ccc2c(c1)OCO2 | . | . | . | . | - | .
COC(=O)N/N=C\C=C\c1ccc2c(c1)OCO2 | - | - | - | 44.1 | . | -
CCOc1ccc(-c2ccc(=O)n(CCNC(=O)Nc3ccc(F)c(Cl)c3)n2)cc1 | . | . | . | . | - | .
O=C1CS/C(=C/C(=O)c2ccccc2)N1 | - | - | - | 44 | - | -
COc1ccc(Br)c(C(=O)NCCn2ccnc2-c2ncccn2)c1 | . | . | . | . | 91 | .
CN(C)C1=NC(=O)/C(=C\c2ccccc2)S1 | - | - | - | 31.1 | - | -
Cc1cc(=O)oc2cc(OCC(=O)N3CCOCC3)ccc12 | . | . | - | - | - | .
Cc1ccc(NC(=O)c2ccccc2)c([N+](=O)[O-])c1 | . | . | . | . | 57 | .
COc1cccc(N/C=C(\C#N)c2ccc(OCCCF)cc2)c1 | - | - | - | 33.2 | - | -
Cc1c(C)c2ccc(OCC(=O)N3CCC(C(=O)O)(c4ccccc4)CC3)cc2oc1=O | - | - | 140 | - | - | -
O=C1NC(c2ccccn2)Nc2sc3c(c21)CCC3 (centres undefined) | - | - | - | - | 81 | -
CNC(=O)Cc1ccc(-n2c(=O)c3ccccc3n(Cc3cc(C=O)ccc3OC)c2=O)cc1 | . | . | . | . | - | .
Cc1ccc(-c2c(C(=O)O)c(C(=O)O)c3n2CSC3)cc1 | - | - | - | - | 73 | -
CCC(C)n1c(O)c(C=NCCc2ccccc2)c(=O)[nH]c1=S (centres undefined) | - | - | - | 55 | - | -
Cc1cccc(NC(=O)Nc2nc(C)c(C(=O)NCCC3=CCCCC3)s2)c1 | . | . | . | . | - | .
SMILES | Mtb UGM inh | Mtb bLac sens | FBA Mtb inh | GDH-TPI counter | SSB-PriA inh | Rv3671c inh
COc1ccc2cc3cc(C(=O)Nc4cc(OC)c(OC)c(OC)c4)oc3nc2c1 | - | - | - | - | - | -
CSc1ccc(CNC(=O)c2ccc(CS(=O)(=O)Cc3ccccc3F)o2)cc1 | . | . | . | . | - | .
COc1cccc(/C=N/NC(=O)CSc2cccc3cccnc23)c1 | - | - | - | - | + | -
Cc1cc(C)c2nc(NN)sc2c1 | . | . | . | . | - | .
CC(=O)N=c1c(C#N)cc2c(=O)n3ccccc3nc2n1CCCOC(C)C | - | - | + | - | - | -
O=C(Nc1ccc(F)c(C(F)(F)F)c1)c1ccc(=O)n(Cc2ccccc2F)c1 | . | . | . | . | - | .
CCn1ccnc1N1CCN(C(=O)c2ccccc2F)CC1 | . | . | . | . | - | .
CC(C)(O)[C@H](O)Cc1cc2ccc(=O)oc2cc1O[C@@H]1O[C@H](CO)[C@@H](O)[C@H](O)[C@H]1O | - | - | - | - | - | -
O=C(COC(=O)c1cc(=O)[nH]c2ccccc12)NC1CCCC1 | - | - | - | - | - | -
CC(C)(C)c1ccc(C(=O)Nc2ccc(Oc3cccnc3)nc2)cc1 | - | - | - | - | - | -
O=C1C2=C(Nc3ccccc3SC2c2ccco2)c2ccccc21 (centres undefined) | - | - | - | - | 48 | -
COC(=O)c1sc(-c2ccc(Cl)cc2)cc1NC(=O)COCC(=O)O | - | . | - | 35 | - | -
